{
  "source": "the supplement of paper PMC6555819",
  "data": [
    {"tested_on": "PPARg DBDmut:RXRa IVT, anti-PPARg (DBD mutation: PPARg1 K132A/R137A, NR concentration 270 nM, RXRa partner concentration 90 nM)", "assay": "PBM binding z-score (relative to random genomic background probes); higher = stronger binding; sequences stand for … in GC…GCGATTGACAGCGTAGAATGAAGG", "procedure,_shortened": "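Binding z-scores were set against random background probes. The data came from custom Agilent 4×180K protein-binding microarrays carrying double-stranded probes with 34-nt variable regions, incubated 1 h with ligand-free nuclear receptor dimers. Partner-specific antibodies detected binding, and scanned fluorescence was regression-normalized.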", "values": [
      {"sequence": "CGTACAGGGTCAGCTAGGCCAGAGTAGGGACGGC", "PBM binding z-score": 0.166},
      {"sequence": "ACCGAAAGGTCGAGGTGAGTATAGAGAAAGGGAA", "PBM binding z-score": 0.276},
      {"sequence": "AATATTAGTTGACTTAGGGCAACCGATACGACGC", "PBM binding z-score": 1.41},
      {"sequence": "ACTAGCAGGCCAAGGGTCACTCCAGATTAGTCCG", "PBM binding z-score": -0.0917},
      {"sequence": "ATCTCTAGGTAACAAAGTTCAGTGAATGCCGAAC", "PBM binding z-score": 1.17},
      {"sequence": "TCTAGCAGGCCAGAGGGTCACTTAAGAGGTACGG", "PBM binding z-score": -0.762},
      {"sequence": "TCTTGTAGATCATTAGAGGTTAAGAAAGTGCGCT", "PBM binding z-score": 0.756},
      {"sequence": "GCTAGTAGTTGAAAGGGCAACCGAATGATTCTCG", "PBM binding z-score": -0.638},
      {"sequence": "GCTCGGAGGACAAGGGCAGAGCTTTGTCCGTAGA", "PBM binding z-score": -1.1},
      {"sequence": "AGAATGAGGTTAAGATCATGGAAACAGAATACAT", "PBM binding z-score": 1.78},
      {"sequence": "AGTAGCAGGCCAAGTTTGGGTCACTCAAACAAAG", "PBM binding z-score": -1.1},
      {"sequence": "TCGAGTAGGTTACCAATGGGGCATTAAGCTTTCT", "PBM binding z-score": -0.388},
      {"sequence": "CCAACTAGGTCACGAAAGGTCAAAGTCGAATGAC", "PBM binding z-score": 1.23},
      {"sequence": "AGAATGAGGTTACCAAAGATCAGGGAAACGCTTG", "PBM binding z-score": 1.26},
      {"sequence": "ATCGAAAGGACGTGAGGTGAGTATACAGAAAGGC", "PBM binding z-score": 1.3},
      {"sequence": "TCTAGTTGGACACGGAGGTCACACACGACGGGTA", "PBM binding z-score": 0.713},
      {"sequence": "CTACCAAGGTGAACAAGGTCATTGATTACTATTC", "PBM binding z-score": 0.536},
      {"sequence": "CGAACTAGGTCATTGACAGGACAGTGAGTAGTAA", "PBM binding z-score": 0.587},
      {"sequence": "TCTTGTAGATCAACAGGAGGTTATGAAAGATCGA", "PBM binding z-score": 0.881},
      {"sequence": "ACTTACGGGTCATCGAGGTTATAGCACGCGTATA", "PBM binding z-score": 1.78},
      {"sequence": "GCTATCAGTTGAAAGGGCAACCGAATGATTCTCG", "PBM binding z-score": -0.111},
      {"sequence": "CGAACGAGGGCATGAGTTGATAGCGAATGCCGAT", "PBM binding z-score": -0.216},
      {"sequence": "TAGCCTAGGTCATGCGGGCCAGAATAGTGTCGGC", "PBM binding z-score": -0.0114},
      {"sequence": "GCTAGTTGGTCAGTAAAAGGTCACAAACCGGTCG", "PBM binding z-score": -0.571},
      {"sequence": "CCTAGTTGGTCAAGGGCACACACGCTATAGGTAC", "PBM binding z-score": -0.275},
      {"sequence": "ACAGACGGGTGAGTGAAGGTAACTCAGCTGGACG", "PBM binding z-score": "2.8e-05"},
      {"sequence": "CCTATTAGTTGACCATAAGGGCAACCTAAGCTCG", "PBM binding z-score": 0.365},
      {"sequence": "GGAACGAGGGCAAGTTGATACCAGAGTTTGATGG", "PBM binding z-score": -0.214},
      {"sequence": "CCTTACAGGTCACTCCAGGTTATAGCATCGGAGT", "PBM binding z-score": 0.516},
      {"sequence": "TTACCAAGGTGAAGGTTGTTGATCCCTCTGTAGA", "PBM binding z-score": 0.413},
      {"sequence": "TCAGATAGGTAAACAGGTGAAAGTCCGTAAGTTA", "PBM binding z-score": 0.778},
      {"sequence": "AGAATGAGGTTGAGATCAGGGAAACAGAATACAT", "PBM binding z-score": 0.897},
      {"sequence": "TCTCGGAGGACACGAAGGTCACAGCTTTCCAGAG", "PBM binding z-score": 0.166},
      {"sequence": "TCTCGGAGGACACGAAGGTCAGATCTTTCCAGAG", "PBM binding z-score": -0.994},
      {"sequence": "AGAACGAGGGCACGCGGAGTTGATAGCAGAGTAG", "PBM binding z-score": 0.563},
      {"sequence": "CCTCAGAGGACAGAAGGTCAGAGCTGTCCGCTTT", "PBM binding z-score": -0.801},
      {"sequence": "TCTCGGAGGACACGAAGGTTAGAGCTTTCCAGAG", "PBM binding z-score": -0.626},
      {"sequence": "CGTTCAAGGTCAGAGAGGTCAGTGAATGCCGAGT", "PBM binding z-score": 1.75},
      {"sequence": "CTTGCTAGGTCATGGTCAGCTAATCTACAGTATG", "PBM binding z-score": 0.897},
      {"sequence": "CCTTACGGGTCTCGAGGTTATAGCACGACGAGCG", "PBM binding z-score": -0.399}
    ]}
  ]
}
